tested on: LOC_OS06G16330-cb003; experiment: thermal shift delta Tm vs DMSO control; higher = stronger stabilization (binding); conditions: 12.5 µM; protein concentration 2 µM
Outline: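 Rice kinase domain constructs were expressed in E. coli, purified, and tested by differential scanning fluorimetry with compound added in DMSO. Each well of a 96-well plate held 19.5 μl of 2 μM kinase in 100 mM potassium phosphate pH 7.5, 150 mM NaCl, 10% glycerol and 5 × SYPRO Orange, and fluorescence was read from 25°C to 95°C at 0.05°C/s. The melting temperature shift is the mean of triplicates, taken against protein with DMSO alone after Boltzmann fitting.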

Chain of LOC_OS06G16330-cb003 (as listed by the source): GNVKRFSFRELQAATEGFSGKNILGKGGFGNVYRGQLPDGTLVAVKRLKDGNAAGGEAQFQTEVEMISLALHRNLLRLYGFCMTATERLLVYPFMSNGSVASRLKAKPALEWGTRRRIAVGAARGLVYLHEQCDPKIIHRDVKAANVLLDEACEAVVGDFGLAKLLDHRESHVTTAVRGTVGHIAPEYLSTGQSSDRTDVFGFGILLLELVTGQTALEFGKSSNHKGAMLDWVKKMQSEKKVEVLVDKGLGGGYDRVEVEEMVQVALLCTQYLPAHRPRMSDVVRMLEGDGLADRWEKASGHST

Row | SMILES | thermal shift delta Tm
1 | CN1CCN(c2cccc(Nc3nc4c(-c5ccc(S(C)(=O)=O)cc5)cccn4n3)c2)CC1 | 4.09 °C
2 | C[C@@H](NC(=O)c1ncnc(N)c1Cl)c1ncc(C(=O)Nc2cc(C(F)(F)F)c(Cl)cn2)s1 | 0.58 °C
3 | N#CC(=C(/N)Sc1ccccc1N)/C(C#N)=C(\N)Sc1ccccc1N | 1.2 °C
4 | Cc1cc(Nc2cc(N3CCN(C)CC3)nc(/C=C/c3ccccc3)n2)n[nH]1 | 5.06 °C
5 | OCCn1cc(-c2ccc3c(c2)CC/C3=N\O)c(-c2ccncc2)n1 | 0.46 °C
6 | COc1cc2c(c(OC)c1OC)-c1c(cc3c(c1OC)OCO3)CC(C)C(C)C2 (centres undefined) [Schisandrin B (Sch B)] | -0.39 °C
7 | COc1cc(N2CCN(C)CC2)ccc1Nc1nccc(-c2cn(C)c3cnccc23)n1 | 5.31 °C
8 | CN(c1ccccc1CNc1nc(Nc2ccc3c(c2)CC(=O)N3)ncc1C(F)(F)F)S(C)(=O)=O | 7.19 °C
9 | CNC(=O)c1ccc(Nc2ncc(C(F)(F)F)c(NCc3nccnc3N(C)S(C)(=O)=O)n2)cc1 | 5.49 °C
10 | O=C(O)c1ccc2c3c1cccc3c(=O)n1c3ccccc3nc21 | 4.49 °C
11 | Cc1nc(Nc2n[nH]c3c2CN(C(=O)N[C@H](CN(C)C)c2ccccc2)C3(C)C)c2sccc2n1 | 0.72 °C
12 | C[C@H]1[C@H](C)CC[C@]2(C(=O)O)CC[C@]3(C)C(=CC[C@@H]4[C@@]5(C)C[C@@H](O)[C@H](O)[C@@](C)(CO)[C@@H]5CC[C@]43C)[C@H]12 [Asiatic Acid] | -0.23 °C
13 | COc1ccc(-c2cc3nccn3c(Nc3ncccc3C(N)=O)n2)cc1OC | 4.18 °C
14 | O=C(NCc1ccccc1)c1csc(Nc2ccncn2)n1 [Thiazovivin] | 0.41 °C

Reference: the supplement of paper PMC9694430
